Among the data in PubChem BioAssay (NCI) are growth values, retold here.

Common to all, as to assay: NCI-60 one-dose screen, 48 h (100 = growth as untreated, 0 = no growth, -100 = all killed)
The test system of test [1] is SR leukemia. Conditions: 10 µM unless noted.
Test [2] deals with RPMI-8226 leukemia. Conditions: 10 µM unless noted.
In test [3] the test system is OVCAR-8 ovarian. Conditions: 10 µM unless noted.
The test system of test [4] is OVCAR-5 ovarian. The note with it: 10 µM unless noted.
In test [5] the test system is OVCAR-4 ovarian. The note with it: 10 µM unless noted.
Test [6] has as its system SK-OV-3 ovarian. The note with it: 10 µM unless noted.
Test [7] deals with IGROV1 ovarian. Conditions: 10 µM unless noted.
The subject of test [8] is OVCAR-3 ovarian. Conditions: 10 µM unless noted.
In test [9] the test system is HS 578T breast. The note with it: 10 µM.
The subject of test [10] is NCI/ADR-RES ovarian. Conditions: 10 µM unless noted.
Test [11] deals with T-47D breast. Conditions: 10 µM unless noted.
For test [12], the system named is BT-549 breast. The note with it: 10 µM unless noted.
Test [13] relates to MDA-MB-435 melanoma. The note with it: 10 µM unless noted.
In test [14] the test system is MCF7 breast. The note with it: 10 µM unless noted.
The subject of test [15] is HCT-116 colon. The note with it: 10 µM unless noted.
Test [16] has as its system HCC-2998 colon. Conditions: 10 µM unless noted.
Test [17] relates to KM12 colon. The note with it: 10 µM unless noted.
The subject of test [18] is SW-620 colon. Conditions: 10 µM unless noted.

About 83,000 compounds went through this panel and 20% of them were active in at least one assay; those are over-represented in the sample as a whole.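 Assay: single dose, 48 h. Readout: percent growth (0 = no net growth; negative = cell death). Active: <10.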 Values without a mark were called inactive. The source made the active and inactive calls.

For `Clc1cn2cc(-c3ccc(Cl)c(Cl)c3Cl)nc2s1`, the growth in [1] is 75.5%; in [2] it was 108%; in test [3], 99.5%; in test [4], 87.8%; in [5] it was 100%; in test [6], 103%. For the same molecule, the growth in test [7] was 55.7%; in test [8], 101%; in [9], 104%; in [10], 110%; in test [11] it was 71.8%; in test [12], 129%. For the same molecule, the growth in test [13] is 88.1%; in test [14], 87.8%; in [15], 96.9%; in test [16], 106%; in test [17], 111%.

Take `COc1c(B(O)O)cccc1-c1nc2c(F)cc3n[nH]c(C)c3c2c2c1CCCC2`: the growth in test [1] was 42%; in test [2] it was 6.03% (active); in test [3] it was 17.3%; in test [4] it was 8.74% (active); in [5], 43.7%; in [6], -1.49% (active). For the same molecule, the growth is 16.3% in [7]; 9.19% (active) in [8]; 9.55% (active) in [9]; 36.4% in test [10]; 21.2% in test [12]; 21.2% in test [13]. Also, the growth in [18] was 15.3%; in test [14], 15%; in test [15] it was 10.5%; in [16], 51.7%.

As to `CCCNC(=S)N/N=C(\C)c1ccccn1`, the growth was 10% in test [1]; 20% in test [2]; 25.2% in test [3]; 49.3% in test [4]; 14.8% in test [5]; 29.3% in [6]. The growth is 9.27% (active) in test [7]; 41.4% in test [8]; 32.9% in test [9]; 11.5% in test [10]; 32.4% in test [12]; 49% in [13]. Besides, the growth was 33.4% in [18], 6.77% (active) in [14], 4.71% (active) in [15] and 32% in test [17].

For `CC(C)c1[nH]ncc1-c1nc2ccc3[nH]ncc3c2c2c1CCCC2`, the growth in [1] is 6.47% (active); in test [2], 33.9%; in [3], 37.2%; in test [4] it was 48.7%; in test [5], 75.8%; in test [6] it was 16.5%. Moreover, the growth in [7] is 21.9%; in [8] it was 46.8%; in test [9] it was -1.07% (active); in test [10], 66.1%; in [11], 46.8%; in test [12], 27.4%. For the same molecule, the growth in [13] is 53.8%; in test [14], 20.4%; in test [15], 12.2%; in test [16], 53.5%; in test [17], 17.4%.

Consider `C=C(CN1CC=CCC1)[C@@H]1CC[C@]2(C(=O)OC)CC[C@]3(C)[C@H](CC[C@@H]4[C@@]5(C)CC[C@H](OC(C)=O)C(C)(C)[C@@H]5CC[C@]43C)[C@@H]12`, for which the growth in test [1] is 69.4%; in [2], 50%; in [3], 103%; in [4], 118%; in [5], 91.3%; in test [6], 103%. The growth is 91.8% in [7]; 92.5% in [8]; 109% in [9]; 107% in test [10]; 85.6% in [12]; 90.7% in [13]. Besides, the growth in test [18] was 102%; in [14], 88.2%; in test [15], 86.7%; in test [16], 108%; in [17], 78.6%.

On to `CCNC(=S)N(Cc1ccccc1)Cc1ccccc1`, for which the growth is 72% in test [1]; 110% in test [2]; 103% in [3]; 91% in [4]; 124% in [5]; 105% in [6]. The growth in test [7] is 113%; in [8], 123%; in [9], 136%; in test [10], 106%; in test [12], 119%; in test [13], 105%. Moreover, the growth is 115% in [18]; 107% in test [14]; 110% in test [15]; 98.3% in test [16]; 114% in test [17].

For `O=C(Nc1ccc(Br)cc1)Nc1ccccc1Cl`, the growth was 84.9% in test [1]; 50% in test [2]; 79.8% in test [3]; 90.1% in test [4]; 75.1% in test [5]; 84.6% in test [6]. In addition, the growth in test [7] is 63.9%; in [8], 88.1%; in test [9], 99.7%; in [10], 80%; in test [12], 103%; in test [13], 102%. Besides, the growth in test [18] was 96.4%; in [14], 71%; in test [15] it was 71.8%; in [16] it was 91%; in [17], 90.4%.

For the molecule `Cn1nc(C(F)(F)F)cc1-c1cc(Cl)c(OCc2ccc(Cl)cc2)c(-c2ccc(Cl)c(C(F)(F)F)c2)c1O`, the growth in test [1] was 17.6%; in test [2] it was -21.8% (active); in test [3], 14.5%; in test [4], 10.3%; in test [5], 17.2%; in test [6] it was -7.57% (active). Moreover, the growth is 25.9% in test [7]; 7.63% (active) in test [8]; -5.65% (active) in test [9]; 1.22% (active) in test [10]; -0.385% (active) in [12]; 1.41% (active) in test [13]. In addition, the growth was 12.2% in test [18]; 3.29% (active) in test [14]; -11.1% (active) in [15]; 13.6% in test [16]; 7.08% (active) in test [17].

Take `CC(=O)O[C@H]1[C@H](CC#CC#CC[C@@H]2C[C@]3(C)[C@H]4CC=C5[C@H]6[C@@H](C)[C@H](C)CC[C@]6(C(=O)NCCCCCCCCN)CC[C@@]5(C)[C@]4(C)CC[C@H]3C(C)(C)[C@H]2OC(C)=O)C[C@]2(C)[C@H]3CC=C4[C@H]5[C@@H](C)[C@H](C)CC[C@]5(C(=O)NCCCCCCCCN)CC[C@@]4(C)[C@]3(C)CC[C@H]2C1(C)C`: the growth in [1] is 123%; in [2], 95.6%; in test [3], 108%; in test [4] it was 108%; in test [5] it was 114%; in test [6], 108%. Further, the growth in test [7] is 99.1%; in [8], 100%; in [9], 110%; in test [10], 98.1%; in [12] it was 112%; in test [13], 110%. The growth in test [18] was 97.8%; in test [14], 105%; in [15] it was 97.7%; in test [16], 100%; in [17] it was 89.2%.
